Source: PubChem BioAssay
Gli-Sufu antag: antagonists of Gli-Sufu signaling | inhibition, % at 5 µM | Sufu-KO-LIGHT fibroblasts, Gli luciferase reporter luminescence | hit rate 0.74% among 340,000;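 active means inhibition above about 55%, limit read from the data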;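 further: 0% = DMSO-treated cells and 100% = wells with medium but no cells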
TAG inh: reduces triacylglycerol accumulation in H9c2 cells. Nile Red lipid (TAG) fluorescence; cells loaded with 200 µM oleic acid. inhibition, % at 12.5 µM. hit rate 0.66% among 230,000. AID 651582;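 active means pattern-corrected inhibition of lipid staining of at least 50% with the nuclear-stain viability signal not falling by more than 50%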;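 further: 0% = DMSO wells and 100% = triacsin C control wells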
Shn3 3UTR inh: reduces Shn3 3'UTR luciferase signal in osteoblasts | Clone20 osteoblast Shn3 3'UTR firefly luciferase, 24 h | inhibition, % at 12.5 µM | hit rate 0.52% among 360,000;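 active means mean inhibition of at least 75% with every replicate also reaching 75%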;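 further: 0% = median of neutral control wells and 100% = pilot-screen positive control compound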
Jurkat NFkB inh: inhibitors of the PMA/ionomycin-induced NF-kB reporter in Jurkat cells. PMA/ionomycin-induced NF-kB luciferase reporter, luminescence. inhibition, % at 4 µM. hit rate 0.53% among 330,000; in the data active means inhibition above about 50%
697 NFkB inh: lowers PMA/ionomycin-induced NF-kB signal in 697 B cells; 697 B-cell NF-kB luciferase reporter, 16 h; inhibition, % at 4 µM; hit rate 0.33% among 330,000; AID 435022; in the data active means inhibition above about 35%
aSyn UTR inh: MLPCN primary screen, SNCA 5' untranslated region; inhibition, % (tested at 7.5 µM); alpha-synuclein 5'UTR reporter, inhibitor activity; hit rate 0.82% among 300,000; AID 1813; in the data active means inhibition above about 60%;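 further: H4 neuroglioblastoma cells stably carrying SNCA 5'UTR luciferase fusion; 0% = DMSO wells and 100% = positive control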
Gli antag conf: confirmation of Gli-SUFU pathway antagonists; shares compounds with Gli-Sufu antag; Sufu-KO-LIGHT cells, Gli luciferase reporter, luminescence; inhibition, % at 5 µM; hit rate 40% among 2,500;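 active means mean inhibition at 5 µM reaching about 45%, limit read from the data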;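 further: plate controls were DMSO-treated cells for no effect and wells lacking cells for full effect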
Gli cytotox: counter-screen for Gli-SUFU antagonists: cytotoxicity. cytotoxicity, % at 5 µM. hit rate 32% among 2,500. shares compounds with Gli-Sufu antag. Sufu-KO-LIGHT cells cytotoxicity, ATP luminescence. AID 651994;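 active means mean cytotoxicity at 5 µM above about 25%, limit read from the data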;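 further: cells exposed to compound overnight for roughly 16 to 18 hours; plate controls were DMSO wells with cells for no effect and medium without cells for full effect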
Wnt3a counter: Wnt3a reporter inhibition counter-screen. shares compounds with Gli-Sufu antag. Wnt-LIGHT cells, Wnt3a-driven luciferase reporter, luminescence. inhibition, % at 6.25 µM. hit rate 20% among 2,500. AID 651995;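 active means mean inhibition above about 25%, limit read from the data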
Starred values were filed as active, the others as inactive; x = no result given. Only some compounds are listed: those with a hit (about 2.3% of all), similar ones and a draw of the others.

SMILES | Gli-Sufu antag | TAG inh | Shn3 3UTR inh | Jurkat NFkB inh | 697 NFkB inh | aSyn UTR inh | Gli antag conf | Gli cytotox | Wnt3a counter
COc1cc(C(=O)NC2CCN(C)CC2)ccc1Nc1ncc2c(n1)N(CCc1ccccc1)CCC(=O)N2C | 75* | x | -37 | x | x | x | 67* | 3 | -13
CCN1CCCC1CNc1ncnc2c1[nH]c1ccc(Cl)cc12 (stereo not drawn) | 52 | 26 | -14 | -27 | -28 | -41 | 40 | 13 | -95
CC(=O)Nc1ccc(SCCN2CC[C@@H](O)CCC2=O)cc1 | -2 | -3 | 19 | 5 | 22 | x | x | x | x
O=C(CSc1nc(O)c(C2CCCCC2)c(=O)[nH]1)NCC1CCCO1 (stereo not drawn) | 8 | 15 | 2 | -2 | 7 | 27 | x | x | x
Nc1ncnc2c1ncn2[C@H]1C[C@H](O)[C@@H](CO)O1 | -4 | x | 8 | 0 | 18 | x | x | x | x
Cc1ccc(NCCC(=O)c2ccc(Cl)cc2)cc1 | 2 | x | -34 | -19 | -18 | -119 | x | x | x
COc1ccc(CCNC(=O)C2CCCN(S(=O)(=O)N3CCCCCC3)C2)cc1OC (stereo not drawn) | 54 | x | 10 | -1 | 8 | 3 | 14 | 6 | 5
COc1ccc(-c2nsc3c(N4CCCCC4C)ncnc23)cc1 (stereo not drawn) | 81* | -19 | 82 | 42 | 16 | 90* | 91* | 47* | 105*
CCOC(=O)C1CCN(c2cc3c(cc2NC(=O)c2cc(OC)ccc2Br)n(C)c(=O)n3C)CC1 | 51 | x | 15 | -7 | -11 | -19 | 17 | 16 | 2
Cc1cc(N2CCCCCC2)nc(-c2ccccc2O)n1 | 85* | x | 11 | 1 | -1 | 5 | 20 | 15 | -16
CCC(C)(C)c1ccc(Oc2ccc(N)cc2)cc1 | 74* | 69* | 88* | x | x | 127* | 83* | 31* | 105*
O=[N+]([O-])c1ccc(-c2cnc3ccccc3n2)cc1 | -64 | -21 | -81 | -60 | -71 | -124 | x | x | x
CCOc1ccc(CC2c3cc(OCC)c(OCC)cc3CCN2C(=O)CN2CCN(C)CC2)cc1OCC (stereo not drawn) | 8 | -2 | -2 | -7 | -5 | 5 | x | x | x
CC(C)[C@H](NC(N)=O)C(=O)Nc1ccc(F)c(Cl)c1 | 53 | 3 | -6 | 0 | 2 | 18 | 4 | 1 | -6
Cc1nc(C(F)(F)F)ccc1C(=O)N1CCC1(C)C(=O)NS(=O)(=O)c1ccc(Cl)cc1 (stereo not drawn) | x | 27 | -16 | x | x | x | x | x | x
O=C(O)CCc1ccc(NCc2cccc(Oc3ccccc3)c2)cc1 | 12 | 4 | -15 | 12 | 9 | 10 | x | x | x
CC(=O)Nc1ccccc1NC(=O)C/C(C)=N/NC(=O)c1ccc([N+](=O)[O-])c(Cl)c1 | -4 | x | -20 | 11 | 7 | 4 | x | x | x
CCOC(=O)C1CCN(C(=O)c2cc3c(-c4ccc(OC)c(OC)c4)nn(C)c3s2)CC1 | 3 | 9 | 15 | 8 | 16 | 24 | x | x | x
COc1ccc(CCNC(=O)c2cc3c(=O)n4ccccc4nc3n(CCN3CCOCC3)c2=N)cc1 | 66* | x | 25 | 41 | -28 | -46 | 21 | 5 | -46
COc1ccc(NC(=O)c2cc3c(CO)cnc(C)c3oc2=Nc2cccc(C)c2)c(OC)c1 | 29 | x | 22 | -15 | 12 | 27 | x | x | x
CC(=O)N1c2ccc(Cl)cc2C2OCCC2C1c1ccco1 (stereo not drawn) | 2 | -9 | 7 | 3 | -19 | -8 | x | x | x
O=C(N/N=C/c1cc(Cl)ccc1O)C(=O)Nc1ccccc1OC(F)(F)C(F)F | 55* | x | 88* | x | x | x | 64* | 46* | 64*
COc1cc(/C=C2\SC(=Nc3ccccc3OC)NC2=O)ccc1O | 5 | x | -11 | -5 | 4 | -1 | x | x | x
Clc1ccc(-c2nnc(SCc3ccon3)o2)c(Cl)c1 | -84 | x | -64 | -118 | -172 | -69 | x | x | x
CC(=O)c1c(C)[nH]c(C(=O)NC2CCSc3ccccc32)c1C (stereo not drawn) | -14 | 10 | 26 | 8 | -9 | -33 | x | x | x
SMILES | Gli-Sufu antag | TAG inh | Shn3 3UTR inh | Jurkat NFkB inh | 697 NFkB inh | aSyn UTR inh | Gli antag conf | Gli cytotox | Wnt3a counter
CCCc1nnc(NC(=O)CCC(=O)NCc2ccccc2Cl)s1 | 55* | x | -18 | 2 | -10 | 4 | 9 | 15 | -14
CCCCc1nnc(NC(=O)CSCc2cc(=O)n3cc(C)sc3n2)s1 | 51 | x | -16 | 1 | 3 | 9 | 14 | 10 | -12
COC(=O)c1ccc2c(c1)C(NC(C)=O)CCc1cc(OC)c(OC)c(OC)c1-2 (stereo not drawn) | 65* | 34 | 12 | x | x | x | 60* | 57* | 14
Fc1ccc2[nH]c3c(NCc4ccccc4)ncnc3c2c1 | 60* | x | 84 | 9 | 22 | -19 | 68* | 12 | 34*
C[n+]1c2n(c3ccccc31)N=C(c1ccc(-c3ccccc3)cc1)CS2 | 87* | 1 | 72 | 43 | 12 | 10 | 89* | 32* | 12
COc1ccc(CCN2CC(C(=O)NCCc3ccc(C(F)(F)F)cc3)CCC2=O)cc1 (stereo not drawn) | 52 | x | -4 | -17 | -23 | 14 | 9 | 17 | -53
O=C(CSCc1ccc(Cl)cc1Cl)Nc1ccccc1C(=O)Nc1ccc(C(=O)O)cc1 | 54 | -1 | -8 | 22 | -13 | 10 | 21 | 8 | 5
Cc1ccc(CSCCNC(=O)CSCc2ccc([N+](=O)[O-])cc2)cc1 | 55 | x | 14 | 12 | 21 | 16 | 21 | 2 | 10
CCOC(=O)c1c(C2COc3ccccc3O2)csc1N (stereo not drawn) | 55 | x | 13 | -10 | -19 | -2 | 13 | 29* | -19
CCN1CCN(CC(=O)c2c(C)n(C)c3ccc(OC)cc23)CC1 | 62* | 23 | -20 | -8 | -7 | x | 11 | 10 | -7
CC(=O)Nc1ccc(S(=O)(=O)N(Cc2ccccc2)C(C)C)cc1 | 57* | -53 | 45 | 2 | -22 | 1 | 56* | 12 | 19
COCCn1c(C)cc(C2=NNC(=Nc3ccccc3)SC2)c1C | 54 | -33 | -16 | -37 | -126 | -79 | 12 | 40* | 19
CCCCOC(=O)C[N+](C)(C)CCOC1CC2CCC1(C)C2(C)C (stereo not drawn) | 69* | x | 38 | 3 | -15 | 0 | 72* | 37* | 2
Cc1cc(NC(=O)CSc2cc(Cl)ccc2Cl)n(-c2ccccc2)n1 | 52 | x | 7 | 12 | -1 | -1 | 22 | 7 | -5
Nc1ccccc1N1CCOCC1 | -3 | 1 | -10 | 2 | 9 | -1 | x | x | x
COCCN(CC(=O)Oc1ccccc1P(=O)(OC)OC)Cc1ccccc1 | -15 | 2 | 16 | 6 | 21 | 7 | x | x | x
CCOC(=O)N1CCN(C(=O)Cn2ccc3c(OC)cccc3c2=O)CC1 | 54 | -4 | 7 | -6 | 11 | -6 | 21 | 0 | 10
